# Results taken from PubChem BioAssay (NCI).
# The panel holds about 79,000 compounds, 15% with a hit somewhere; the sample as a whole holds those more often. Unmarked numbers belong to inactive results. The source made the active and inactive calls. Rule as the data show it: active = growth inhibition above about 70%; inactive = the rest.
# Columns and labels:
# [1] = NCI Yeast Anticancer Drug Screen. Data for the rad50 strain (AID 155);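 also: 0% = growth of vehicle-only cultures of the same strain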; details: S. cerevisiae rad50 strain growth inhibition; at 50.0 µM; stronger effect = higher value
# Procedure, shortened: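 Cells are treated with compound, grown, and their growth is then scored against vehicle-only cultures of the same repair-deficient yeast strain.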
# [2] = NCI Yeast Anticancer Drug Screen. Data for the mec2-1 strain (AID 157); details: S. cerevisiae mec2-1 strain, at 50.0 µM, stronger effect = higher value
# Procedure, shortened: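 Test agents were screened against the mec2-1 yeast strain, with defined DNA repair or cell cycle alteration. Growth was scored as inhibition against vehicle-only controls.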
# [3] = NCI Yeast Anticancer Drug Screen. Data for the sgs1 mgt1 strain (AID 161);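 also: 0% = growth of cultures given vehicle only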; details: S. cerevisiae sgs1 mgt1 strain, at 50.0 µM, stronger effect = higher value
# Procedure, shortened: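 Read-out: growth inhibition vs vehicle controls. Cells: mutant yeast strain deficient in DNA damage repair.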
# [4] = NCI Yeast Anticancer Drug Screen. Data for the cln2 rad14 strain (AID 165);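 also: 0% = growth equal to vehicle treated cultures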; details: S. cerevisiae cln2 rad14 strain, at 50.0 µM, stronger effect = higher value
# Procedure, shortened: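 Growth of compound-exposed yeast (cln2 rad14 genotype) measured and expressed as inhibition relative to vehicle.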
# [5] = NCI Yeast Anticancer Drug Screen. Data for the bub3 strain (AID 167); details: S. cerevisiae bub3 mutant strain, at 50.0 µM, stronger effect = higher value
# Procedure, shortened: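 Part of a panel of yeast mutants defective in DNA damage repair or cell cycle regulation. Each strain is grown with compound, and inhibition is calculated relative to solvent-treated cultures.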
# [6] = NCI Yeast Anticancer Drug Screen. Data for the mlh1 rad18 strain (AID 175); details: S. cerevisiae mlh1 rad18 strain growth inhibition; at 50.0 µM; stronger effect = higher value
# Procedure, shortened: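 In this whole-cell yeast screen, a strain with altered DNA damage repair is challenged with compound, and its growth is measured against matched vehicle-treated controls.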
SMILES,growth inhibition [1],growth inhibition [2],growth inhibition [3],growth inhibition [4] [%],growth inhibition [5],growth inhibition [6]
O=c1c(O)c(-c2ccccc2)oc2c(CP(=O)(O)O)cccc12,5.05%,-19.1%,-17.3%,-12.5,-2.45%,-18%
CCC1(CC)NC(=S)NC1=S,24.5%,7.4%,26.4%,10,16.4%,20%
Cn1ccnc1SC(=O)C(Cl)(c1ccccc1)c1ccccc1,-13.2%,5.85%,-0.8%,-18.4,0.35%,5.45%
O=P1(O)c2ccccc2CSCc2ccccc21,24.4%,-7.35%,-11.8%,-2.8,-2.65%,-31.8%
CS/N=C(\c1ccccc1)N(C)C,-23.9%,-4.05%,-1.45%,-25.1,-1.6%,3.35%
O=C(O)C(=O)Cc1cccc(Cl)c1[N+](=O)[O-],2.15%,5.25%,13.4%,-10.6,-4.75%,15%
CC/C=C(\C)C(C#N)(CC)C(=O)OCC (stereo not given),4.65%,-12.7%,-4.6%,2.75,-20.4%,9.2%
C=CCCCCCCCCC(=O)NCC1CCCCO1 (stereo not given),2.8%,-0.5%,67.6%,-1.35,10.1%,58.1%
Cc1ccc(C)c(NC(=O)NCc2ccc(Cl)cc2)c1,-7.65%,-41.2%,-11.4%,13.2,-58.1%,10.2%
COC(=O)c1nc2nnc(N)n2c(-c2ccc(Cl)cc2)c1C,-6.3%,11.1%,7.25%,-15.9,-4.35%,0.75%
Cc1ccc(S(=O)(=O)NC(=O)C#CCOC2CCCCO2)cc1 (stereo not given),8.7%,-0.85%,-3.3%,14.3,22.6%,18.2%
O=C1OC(=O)C2C1C1(Cl)CC2(Cl)C(Cl)=C1Cl (stereo not given),-3.05%,-31.8%,2%,-30.8,-23.1%,-18.6%
Cc1ncc(CO)c(/C=N\Nc2ccc([N+](=O)[O-])cc2[N+](=O)[O-])c1O,-21.4%,19.2%,9.7%,-17.7,11.3%,13.9%
CC(Br)C(=O)NCC(=O)NCC(=O)O (stereo not given),31.9%,-14.9%,-4.2%,16.4,16.9%,-4.75%
CCOC1([N+](=O)[O-])c2ccccc2-c2nc3ccccc3cc21 (stereo not given),96.8% (active),75.5% (active),74% (active),63.7,78.8% (active),92.4% (active)
O=C(Nc1ccc(Cl)c(Cl)c1)Oc1ccc(-c2ccccc2)cc1,73.2% (active),88% (active),93.2% (active),43.6,87.5% (active),95.7% (active)
COc1ccc(C(C)c2cc3c(cc2OCCO)OCO3)cc1 (stereo not given),8.35%,6.7%,44.3%,18.1,41.8%,45.7%
Cc1ccc(S(=O)(=O)OCC23CCC(C4CC42)C2CC23)cc1 (stereo not given),-21.9%,-28.5%,-14.8%,4.2,-10.1%,10.4%
CC(c1ccccc1)N1OC1(c1ccccc1)c1ccccc1 (stereo not given),41.5%,50.4%,57.8%,22.9,30.6%,90.1% (active)
COc1cc(-c2cccs2)sc1-c1cccs1,10.4%,-7.15%,31.4%,8.95,19.6%,13.2%

SMILES,growth inhibition [1],growth inhibition [2],growth inhibition [3],growth inhibition [4] [%],growth inhibition [5],growth inhibition [6]
O=C(CC1(O)CCCCC1)Nc1ccccc1,1.9%,-8.45%,-8.4%,-54.6,4.6%,-13.1%
Cc1cc(Cl)c(O)c(C2(C(O)c3ccc(O)cc3)NC(=S)NC2=O)c1 (stereo not given),-20.4%,-17.1%,-25.6%,-6.5,4.95%,-6.75%
Cc1c(C)c(C(=O)O)c(C)c(C)c1C(=O)O,25.9%,-8.1%,17.9%,9.1,24.4%,0.05%
NC(=O)CSCC(N)C(=O)O (stereo not given),-9.75%,-26.4%,-13.1%,-21.9,-28.5%,-20%
C[n+]1c2ccccc2c(Oc2c3ccccc3[n+](C)c3ccccc23)c2ccccc21,3.8%,11.2%,31.4%,-15.3,-4.4%,0.1%
CCc1nc(N)nc(N)c1-c1ccc(OC)c([N+](=O)[O-])c1,3.25%,-14.7%,-27.2%,24.9,-21.4%,7.9%
C(=C/c1ccc(/C=C/C=C\c2ccccc2)cc1)/C=C/c1ccccc1,-4.1%,-2.25%,13.8%,-50.6,-2.1%,-12.2%
COc1ccc(NC=O)c(C)c1,-10.5%,-38.8%,-5.35%,-10.3,28.6%,-29%
CCOC(=O)CCC(Cl)(Cl)Cl,14%,-9.95%,-1.45%,-39,-7.85%,9.2%
O=C1OCCCC1(Cc1ccccc1)Cc1ccccc1,44.6%,-7.7%,37.4%,-16.1,39.6%,16.5%
C[Si](C)(C)CCCn1ccc(=O)[nH]c1=O,45.6%,7.45%,27.8%,-8.15,29.4%,-26.3%
CN(C)CCNCCN,4%,-28.4%,-6.2%,-1.55,-9.75%,-15.6%
C=C(C)CCCCCCCCC,-4.8%,-5.8%,17.6%,1.4,3%,-3.25%
Nc1cc2cn[nH]c2cc1N,-10.6%,4.75%,4.4%,-8.75,9.3%,25.6%
O=C(CC(C(=O)c1cccs1)c1cccs1)c1ccsc1 (stereo not given),-4.2%,-24.1%,10.6%,11.1,2.9%,-4.1%
O=CNCCc1ccc2c(c1)[nH]c1ccccc12,8.45%,16.1%,12.9%,-11.3,-13.2%,20.6%
O=C(O)/C=C/SCc1ccccc1,10.2%,-13.2%,0.8%,-4.3,1.4%,-3.05%
COc1cccc(/C=C2\C(=O)N(C(=O)c3ccc(NC(C)=O)cc3)N=C2C)c1,-43.9%,-25.8%,-57%,-17.2,-38%,-40.1%
CCOC(=O)Cn1c(C(F)(F)F)nc2nc(Cl)c(Cl)nc21,-0.6%,-22.9%,-33.5%,-94.9,-19.9%,-17.1%
O=C1/C(=C/c2ccc(O)c(CN3CCCCC3)c2)CCC/C1=C\c1ccc(O)c(CN2CCCCC2)c1,-0.8%,23.9%,1.75%,-8,-1.9%,19.4%
